Rows were chosen to be rich in hits. Some 27% of all compounds tested hit in one or more screens of this group.
CYP2C9 inhib: blocks human cytochrome P450 2C9; P11712; CYP2C9 Supersomes, luciferin-H conversion, luminescence; inhibition, % at 5 µM; hit rate 20% among 96,000; AID 777;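 active means blocking of liver enzyme CYP2C9 beyond about 50% at 5 µM, limit read from the data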
CYP2C19 activ: activators of human cytochrome P450 2C19; activation factor at 5 µM; recombinant CYP2C19, luciferin-H EGE luminescence; stronger effect = higher value; 0 = fully inhibited enzyme, 1 = untreated enzyme; 96,000 tested, under 10 active;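 active means activation factor of at least 2 at 5 µM in the primary screen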;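 further: 0 = wells with 2.5 mM tranylcypromine and 1 = vehicle-only wells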
CYP2C19 inh: inhibitors of human CYP2C19 | P33261 | CYP2C19 Supersomes, luciferin-H EGE luminescence, 30 min | inhibition, % at 5 µM | hit rate 21% among 96,000 | AID 778;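 active means CYP2C19 inhibition above a set limit at 5 µM in the primary screen, cut at about 50% in these data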;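 further: plate controls were negative control wells for no effect and 2.5 mM tranylcypromine positive control for full effect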
CYP2C9 act: increases human cytochrome P450 2C9 activity; recombinant CYP2C9, luciferin-H conversion, luminescence; stronger effect = higher value; factor 1 = untreated enzyme, 0 = blocked; activation factor at 5 µM; hit rate 1.4% among 96,000; AID 1024;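 active means activation factor of 2 or more for CYP2C9 at a 5 µM dose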;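 further: 0 = sulfaphenazole-blocked wells and 1 = vehicle-only wells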
EphB4 antag: blocks human EphB4 binding to ephrin-B2 | P54760 | EphB4 LBD / TNYL-RAW-Alexa532 peptide, fluorescence polarization | inhibition, % at 7 µM | hit rate 0.15% among 97,000;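 active means inhibition above the screen-wide mean inhibition plus 3 SD, cut at about 15% in these data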;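 further: 0% = DMSO wells and 100% = excess unlabeled TNYL-RAW peptide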
* marks the source's active call; other numbers are inactive results; x = no result given.

SMILES	CYP2C9 inhib	CYP2C19 activ	CYP2C19 inh	CYP2C9 act	EphB4 antag
CCCOc1cccc(-c2cc(C(=O)NNC(=S)NCC)c3ccccc3n2)c1	70*	0.8	22	0.3	-1
COc1ccc(-c2noc(CN(C(=O)c3cccs3)C(C)C)n2)cc1	68*	0.7	34	0.3	4
COc1cc(NS(=O)(=O)c2ccc(NC(=O)COc3ccccc3Cl)cc2)nc(OC)n1	96*	0.1	86*	0	-1
Cc1nc(CS(=O)(=O)c2ccc(Cl)cc2)cc(Sc2ccc(Cl)cc2)n1	88*	0.9	12	0.1	2
Cc1ccc(C)c(N=Nc2nc3ccccc3n2C)c1	32	0.3	66*	0.7	4
CC1S/C(=N/N=C/c2ccco2)NC1=O (stereo not given)	14	1	1	0.9	-1
Cc1ccc(SCC(=O)N2CCc3ccccc32)cc1	x	x	x	x	6
COc1cc(NC(=O)CN2C(=O)c3ccccc3S2(=O)=O)c(OC)cc1Cl	52*	0.3	67*	0.5	3
O=S(=O)(NC1CCCC1)c1ccccc1Cl	x	x	x	x	0
Cc1cc(C)c(S(C)(=O)=O)c(Oc2ccc(C(C)(C)C)cc2)n1	86*	0.6	35	0.1	-4
COc1ccccc1OCCSc1nc2ccccc2c(=O)[nH]1	43	0.4	59*	0.6	11
C=CCN1C(c2ccccc2)=CS/C1=C(\C#N)c1nnc2n1CCCCC2	27	0.2	83*	0.7	x
CCOC(=O)c1nn(-c2ccccc2)c(=O)c(C#N)c1C	9	0.3	70*	0.9	3
Cc1ccc(-n2ncc3c(=O)[nH]c(SCC(=O)N4CCN(c5ccccc5)CC4)nc32)cc1	x	x	x	x	5
C(=N\n1cnnc1)/c1ccc(OCc2cccc3ccccc23)cc1	81*	0.6	38	0.2	-2
Oc1ccccc1C(=S)N1CCCCCC1	16	0.5	52*	0.8	-6
O=C(Nc1c(F)cccc1F)c1cnc(N2CCN(c3ccccn3)CC2)c2ccccc12	65*	0.6	36	0.4	-9
O=C(c1cc2ncc(Br)cn2n1)N1CCN(C(=O)c2ccco2)CC1	0	0.9	7	1	3
Cc1cc(-c2ccco2)n(CC(=O)NCc2ccco2)n1	-4	0.9	9	1	-11
COc1ccc(CCNc2nc(N3CCOCC3)nc(N3CCOCC3)n2)cc1OC	5	0.8	17	0.9	9
CC1(C)NC(=O)N(CCOCCOc2ccccc2)C1=O	18	0.5	48	0.8	-5
O=C(CSc1nnnn1C1CCCCC1)N1CCc2ccccc21	-11	1.1	-14	1.1	-1
C/C(CC(=O)Nc1ccccn1)=N\NC(=O)Cc1cccc2ccccc12	45	0.7	28	0.5	0
C=CCNC1=C(Cl)C(=O)N(c2cccc(Cl)c2Cl)C1=O	47	0.1	90*	0.5	2
NNC(=O)c1cccc(COc2ccccc2Br)c1	78*	0	98*	0.2	0
SMILES	CYP2C9 inhib	CYP2C19 activ	CYP2C19 inh	CYP2C9 act	EphB4 antag
Cc1cc(C)c(S(=O)(=O)N2CCN(c3ccc([N+](=O)[O-])c(NCC4CCCO4)c3)CC2)c(C)c1 (stereo not given)	56*	0.6	36	0.4	-5
Cn1nc(-c2ccc(Cl)cc2)c2cc(C(=O)NCC3CCCO3)sc21 (stereo not given)	53*	0.7	28	0.5	6
N#Cc1nc(-c2ccc(F)cc2)oc1N1CCCC1	-33	0.8	15	1.3	3
O=c1cc(NC2CCCCC2)c2ccccc2o1	53*	0.4	60*	0.5	3
O=C(NNC(=O)C1CC1)c1ccc(-c2ccccc2)cc1	-44	0.9	13	1.4	8
O=C(c1ccco1)N1CCN(S(=O)(=O)c2ccc(Oc3ccccc3)cc2)CC1	84*	0.5	54*	0.2	-9
CN1CCC(=NNC(=O)C(=O)NC2CCCC2)CC1	-8	1	-3	1.1	0
COc1ccc(-c2nc(SC)n(C)c(=O)c2C#N)cc1OC	95*	0.8	24	0.1	x
O=C(CN1CCCCC1)Nc1cccc(Cl)c1Cl	-11	0.7	31	1.1	-11
